Experimental data: PubChem BioAssay (NCI)
About 83,000 compounds went through this panel and 20% of them were active in at least one assay; those are over-represented in the sample as a whole.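 Percent growth is the endpoint: 0 to 100 indicates growth inhibition (40 means 60% inhibition), 0 means no net growth, and negative values indicate cell death.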 Active and inactive are the calls of the source. How the source made its calls: active means growth percent below 10; inactive means the rest.

What was measured:
Test in all cases: NCI-60 one-dose screen, 48 h (100 = growth as untreated, 0 = no growth, -100 = all killed)
Conditions in all cases: 10 µM unless noted
[1] = test system: NCI-H23 lung
[2] = test system: NCI-H322M lung
[3] = test system: HOP-62 NSCLC
[4] = test system: NCI-H460 lung
[5] = test system: HOP-92 NSCLC
[6] = test system: NCI-H522 lung
[7] = test system: A549/ATCC NSCLC
[8] = test system: 786-0 renal
[9] = test system: COLO 205 colon

Measured: growth

CNC(=O)c1cc(Oc2ccc3c(c2)sc2nc(-c4ccc(N(C)C)cc4)cn23)ccn1
active: [4] 8.23% | [6] 3.82% | [9] 8.9%
inactive: [1] 35.5% | [2] 48.1% | [3] 45.4% | [5] 37.9% | [7] 23.4% | [8] 31%

Cn1ncc2ncc(-c3ccc4ncc(C#N)c(N5CCc6cc(F)c(Cl)cc65)c4c3)cc21
active: [5] 7.43%
inactive: [1] 46.8% | [2] 38.9% | [3] 22.3% | [4] 38.5% | [6] 20.3% | [7] 27.8% | [8] 21.8% | [9] 51.4%

Cc1ccc(S(=O)(=O)NCCCNc2nccc(-c3[nH]c(-c4ccccc4)nc3-c3ccc(F)c(O)c3)n2)cc1
inactive: [1] 96.2% | [2] 109% | [3] 112% | [4] 82.1% | [5] 93.7% | [6] 80.1% | [7] 80.4% | [8] 104% | [9] 91.9%

Cn1c(SCC(=O)c2ccc(F)cc2)nc2ccccc2c1=O
inactive: [1] 84.5% | [2] 99.8% | [3] 93.6% | [4] 101% | [5] 61.3% | [6] 83.9% | [7] 104% | [8] 96.8% | [9] 123%

Fc1ccc(-c2cn3c(-c4c[nH]c5ccc(Br)cc45)csc3n2)cc1
inactive: [1] 30.4% | [2] 81.4% | [3] 34.8% | [4] 52.9% | [5] 22.2% | [6] 85.1% | [7] 78.6% | [8] 97.2% | [9] 76.9%

O=C(/C=C/Nc1ccc(S(=O)(=O)Nc2ncccn2)cc1)c1ccc(N=Cc2c(O)[nH]c3ccccc23)cc1
inactive: [1] 96.5% | [2] 114% | [3] 108% | [4] 105% | [5] 93.6% | [6] 98.7% | [7] 102% | [8] 96.2% | [9] 117%

CC1(C)CC[C@]2(C(=O)NCCCCCCN(CCCN)CCCN)CC[C@]3(C)C(=CC[C@@H]4[C@@]5(C)CC[C@H](O)C(C)(C)[C@@H]5CC[C@]43C)[C@@H]2C1
inactive: [1] 105% | [2] 95.1% | [3] 111% | [4] 102% | [5] 101% | [6] 101% | [7] 93.1% | [8] 91.5% | [9] 102%

N#C/C(=N\Nc1ccc(F)cc1)C(=O)Nc1cc(-c2ccccc2)nn1-c1ccccc1
active: [1] 0.456% | [2] 0.72% | [4] 4.31% | [5] -21.3% | [6] 6.57% | [9] -7.35%
inactive: [3] 18.2% | [7] 11% | [8] 21.3%

O=C(CCl)Nc1ccc(NC(=O)c2cc(Cl)ccc2O)c(Cl)c1
inactive: [1] 29% | [2] 96% | [3] 101% | [4] 67.1% | [5] 127% | [7] 88.3% | [8] 88% | [9] 95.2%
active: [6] -22.6%

Cc1[nH]c(C(=O)Nc2ccc(C(N)=O)cc2N2CCOC(C)C2)c(Cl)c1Cl (stereo unspecified)
inactive: [1] 96.2% | [2] 95.1% | [3] 98.4% | [4] 102% | [5] 107% | [6] 95.1% | [7] 99.6% | [8] 92.9% | [9] 124%

CCOc1cccc(/C(N)=N/C(N)=N/c2nc3ccccc3s2)c1
active: [3] -38.7% | [7] -20%
inactive: [1] 66.4% | [2] 91% | [4] 70.4% | [5] 105% | [6] 94.3% | [8] 105% | [9] 113%

Cc1csc(/N=C(N)/N=C(\N)c2cccs2)n1
inactive: [1] 90.5% | [2] 100% | [3] 103% | [4] 104% | [5] 69.1% | [6] 98.9% | [7] 102% | [8] 112% | [9] 109%

CCCCOc1ccc(S(=O)(=O)N2CCN(c3nc(C)cc(N4CCOCC4)n3)CC2)cc1
active: [4] 1.22% | [9] 5.81%
inactive: [1] 41.7% | [2] 62.2% | [3] 59% | [5] 18.2% | [6] 88.8% | [7] 27.3% | [8] 33.4%

COc1ccc(N2CCN(C3=C(Cl)C(=O)c4ncccc4C3=O)CC2)cc1
active: [6] -9.71%
inactive: [1] 55.9% | [2] 97.2% | [3] 85.4% | [4] 52.7% | [5] 96.2% | [7] 96% | [8] 107% | [9] 30.5%

CCOP(=O)(OCC)OC[C@]12CCC(C)(C)C[C@H]1C1=CC[C@@H]3[C@@]4(C)CC[C@H](OP(=O)(OCC)OCC)C(C)(C)[C@@H]4CC[C@@]3(C)[C@]1(C)CC2
inactive: [1] 53.9% | [2] 83.7% | [3] 82.9% | [4] 51.3% | [5] 27.9% | [6] 51.5% | [7] 44.3% | [8] 66.3% | [9] 66.6%

N#Cc1cnc2ccc(-c3cnc4n[nH]nc4c3)cc2c1N1CCc2cc(F)c(Cl)cc21
inactive: [1] 14.4% | [2] 11.1% | [3] 11.8% | [4] 17.5% | [7] 11.2% | [8] 16.7% | [9] 37.8%
active: [5] 4.22% | [6] -10.1%

Cc1ccccc1Nc1nc(SC(C)C)nc(-c2ccccc2)c1C#N
inactive: [1] 31.7% | [2] 70% | [3] 37% | [4] 45.5% | [5] 64.5% | [6] 73% | [7] 102% | [8] 10.6% | [9] 119%

CC(C)(C)OC(=O)NCc1ccc(CNc2c([N+](=O)[O-])cnc3ccccc23)cc1
inactive: [1] 46.2% | [2] 91.6% | [3] 58.5% | [4] 70.1% | [5] 32.1% | [6] 62.4% | [7] 72.2% | [8] 73.8% | [9] 80.1%

Cc1csc(/N=C(N)/N=C(\N)c2cccnc2)n1
inactive: [1] 78% | [2] 87.2% | [3] 74.1% | [4] 62.3% | [5] 51.7% | [6] 54.4% | [7] 82% | [8] 90.6% | [9] 81.8%

CCN(CC)CCOc1ccc(C(=C(C)c2ccc(OC)cc2)c2ccc(OCCN(CC)CC)cc2)cc1
active: [3] 4.72% | [4] 1.96% | [5] -4.16% | [6] -4.16% | [8] -51.1% | [9] -56.5%
inactive: [1] 57.8% | [2] 33.5% | [7] 12.3%

NS(=O)(=O)c1ccc(CCn2c(-c3ccc(C(=O)O)cc3)nc(-c3ccccc3)c2-c2ccccc2)cc1
inactive: [1] 98.4% | [2] 97% | [3] 104% | [4] 107% | [5] 94.6% | [6] 96.8% | [7] 105% | [8] 103% | [9] 112%

COc1ccc(-c2cc(-c3ccc(N4CCOCC4)cc3)n3c(n2)nc2ccccc23)cc1OC
active: [5] -4.32%
inactive: [1] 98% | [2] 94.6% | [3] 94.8% | [4] 86.3% | [6] 87.7% | [7] 82.5% | [8] 84.7% | [9] 108%

CCOC(=O)c1cnc2c(-c3ccc(Cl)c(Cl)c3)cnn2c1
inactive: [1] 82% | [2] 90.8% | [3] 69.1% | [4] 99.7% | [5] 39.9% | [6] 66.9% | [7] 96.4% | [8] 90.8% | [9] 76.8%

CCCCSC1=C(Cl)CN(c2ccccc2)C1=O
active: [6] -9.23%
inactive: [1] 102% | [2] 101% | [3] 111% | [4] 104% | [5] 95.7% | [7] 104% | [8] 108% | [9] 125%

Clc1ccc2[nH]cc(-c3nn4cc(-c5ccncc5)nc4s3)c2c1
inactive: [1] 43.1% | [2] 49.2% | [3] 46.6% | [4] 10.1% | [5] 33.8% | [6] 36.4% | [7] 68.6% | [8] 69.9% | [9] 69.5%

CC(C)(C)c1cc(NC(=O)Nc2ccc(-c3cn4c5c(sc4n3)CCc3cn(CCCN4CCCCC4)cc3-5)cc2)no1
active: [1] -84.2% | [2] -78.8% | [3] -50.3% | [4] -69.1% | [6] -55.3% | [7] -79.6% | [8] -98.1% | [9] 5.79%
inactive: [5] 75.4%

Cc1csc(/N=C(N)/N=C(\N)c2cccc(C#N)c2)n1
inactive: [1] 84.5% | [2] 96.6% | [3] 64.6% | [4] 64.8% | [5] 27% | [6] 79.6% | [7] 71.9% | [8] 87.8% | [9] 76.1%

O=C(Nc1ccc(N2CCOCC2)cc1)Nc1ccc2c(ccn2C(=O)c2cccc(F)c2)c1
inactive: [1] 66.7% | [2] 92.5% | [3] 31.1% | [4] 38.8% | [5] 31.4% | [6] 73.7% | [7] 59.5% | [8] 28.4% | [9] 82.1%

N#Cc1c(-c2ccc(Br)cc2)cc(-c2c[nH]c3ccccc23)nc1N
inactive: [1] 51.3% | [2] 67.6% | [3] 42.5% | [4] 16.7% | [5] 43.6% | [6] 11% | [7] 42.1% | [8] 79.7% | [9] 51.5%

CSc1ccc(/C(=N/N=C(N)N)c2ccc(Cl)cc2)cc1
active: [3] 6.91% | [4] -12.7% | [5] -4.16% | [6] -41.9% | [7] 4.66% | [8] 4.8% | [9] -89.4%
inactive: [1] 12.6% | [2] 30.1%

Nc1cc(C(=O)N/N=C\c2ccc(OC(F)F)c(OC3CCCC3)c2)nn1CC(O)c1ccccc1 (stereo unspecified)
inactive: [1] 95.7% | [2] 103% | [3] 101% | [4] 105% | [5] 84.1% | [6] 88.9% | [7] 95.3% | [8] 107% | [9] 112%

C[C@@H]1OCC2(CCN(c3cnc(C(=O)Nc4cc(F)cc5cccnc45)cn3)CC2)[C@@H]1N
active: [9] 9.27%
inactive: [1] 82.2% | [2] 85.3% | [3] 83.8% | [4] 93.5% | [5] 45.7% | [6] 34.8% | [7] 82.2% | [8] 71.3%

N#Cc1c(-c2cccs2)cc(-c2cnccn2)nc1SCC(=O)N/N=C/c1ccc(Cl)cc1
inactive: [1] 100% | [2] 99.3% | [3] 99.1% | [4] 103% | [5] 89.4% | [6] 93.7% | [7] 94.6% | [8] 93.9% | [9] 115%

c1ccc(-c2cn3c(-c4c[nH]c5ccccc45)csc3n2)cc1
active: [5] -1.71%
inactive: [1] 57.8% | [2] 85.4% | [3] 91.3% | [4] 60.8% | [6] 51% | [7] 92% | [8] 99.5% | [9] 83.5%

NC(=O)c1c(NC(=O)c2ccc(C(F)(F)F)cc2)sc2c1CCC(=O)C2
inactive: [2] 92.1% | [3] 13.5% | [4] 19.1% | [7] 12.1% | [8] 24.5%
active: [1] -6.8% | [5] -25.3% | [6] -25.9% | [9] -64.7%

O=C(Nc1ccc(N=Cc2c(O)[nH]c3ccccc23)cc1)Nc1ccc(S(=O)(=O)Nc2ncccn2)cc1
inactive: [1] 27.1% | [2] 114% | [3] 99% | [4] 104% | [5] 94.2% | [6] 95% | [7] 101% | [8] 100% | [9] 125%

COc1ccc([C@@H]2C(=O)N(c3cc(OC)c(OC)c(OC)c3)[C@H]2c2ccc(OC)c(O)c2)cc1
inactive: [1] 28.9% | [2] 42.7% | [3] 31.3% | [5] 25.1% | [7] 29%
active: [4] 4.83% | [6] -39.4% | [8] 6.33% | [9] -79.3%

COc1ccc(CC(C)=C(c2ccc(OCCN3CCCC3)cc2)c2ccc(OCCN3CCCC3)cc2)cc1
active: [1] -82.4% | [2] -75.7% | [3] -66% | [4] -62.3% | [5] -82.4% | [6] -86% | [7] -68.2% | [8] -79.3% | [9] -61%

O=C1Nc2cc(Cl)ccc2/C1=C\c1ccc(OCc2ccccc2)cc1
inactive: [1] 94.3% | [2] 99.5% | [3] 96.2% | [4] 104% | [5] 109% | [6] 99.8% | [7] 105% | [8] 105% | [9] 110%
